In PubChem BioAssay (NCI) one finds growth data, which are given here for 79 compounds.

In the experiment the test system is MDA-MB-468 breast. The experiment in a line: NCI-60 one-dose screen, 48 h (100 = growth as untreated, 0 = no growth, -100 = all killed). Particulars: 10 µM unless noted.

Where “and” joins values, the source holds several entries; their conditions need not be identical. Equal values may be shown once. The panel holds about 83,000 compounds, 20% with a hit somewhere; the sample as a whole holds those more often.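 Growth was measured after 48 h exposure to one concentration of compound in 96-well plates. Values under 10 count as active.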 Calls of active or inactive are those of the source.

Consider `CCC(=O)Oc1ccc2ccccc2c1`, for which the growth is 96.8% (inactive).

Regarding `CC(=O)O[C@@H]1C(=O)N(c2cnccn2)[C@H]1c1ccccc1[N+](=O)[O-]`, the growth is -4.17% (active).

Turning to `FC(F)(F)c1ccc(-c2cn3nc(-c4c[nH]c5ccc(Br)cc45)sc3n2)cc1`, the growth is 103% (inactive).

Regarding `CC1(C)CC[C@]2(C(=O)O)CC[C@]3(C)C(=CC[C@@H]4[C@@]5(C)CC/C(=N\OCCC#N)C(C)(C)[C@@H]5CC[C@]43C)[C@@H]2C1`, the growth was 106% (inactive).

Take `COc1nc2ccccc2cc1-c1nc2c(cnn2-c2ccc(Br)cc2)c(=O)[nH]1`: the growth is 5.52% (active).

Turning to `CCc1c(C)c2cc3nc(NCc4ccccc4)oc3c(C)c2oc1=O`, the growth was 68.2% (inactive).

Turning to `CCOC(=O)C1OC1(c1ccccc1)c1ccccc1` (centres undefined), the growth is 104% (inactive).

Regarding `O=C1/C(=C/c2ccc(OCCCOc3ccc(Cl)cc3)cc2)N=C2SCCCN12`, the growth is 61.2% (inactive).

`O=C(NCCN1CCCCC1)n1cc(-c2ccncc2)c(-c2ccc(Cl)c(O)c2)n1`: the growth is 83.8% (inactive).

Consider `COc1cc(OC)cc(-c2ccc(-c3ccc(C(=N)N)cn3)s2)c1`, for which the growth is 64.4% (inactive).

For the compound `O=C(Oc1cccnc1)c1ccsc1Nc1ccnc(C(F)(F)F)c1`, the growth is 17% (inactive).

In the case of `COc1cc(NC(=O)Nc2cnc(Nc3ccc(N4CCOCC4)cc3)nc2Oc2ccc(C(F)(F)F)cc2)cc(OC)c1`, the growth was 110% (inactive).

In the case of `COc1ccc(CCN=Cc2ccc(Cl)cc2)cc1OC`, the growth is 117% (inactive).

With `COc1ccc2[nH]cc(/C=N/Nc3nc4ccccc4s3)c2c1`, the growth is 40.6% (inactive).

In the case of `O=S(=O)(Nc1ccc(Cl)c(Cl)c1)c1ccc(-c2cnc(C3CC3)o2)cc1`, the growth was 7.72% (active).

As for `CC(=O)CC[C@H]1C(=O)N[C@@H](C(C)C)C(=O)N[C@@H](Cc2cc(O)cc(F)c2)C(=O)N2CCC[C@H](N2)C(=O)O[C@H](/C(C)=C/C=C/C(=O)OC(C)(C)C)C/C=C/C=C/[C@H](O)[C@H](C)[C@H]1O`, the growth is 15.1% (inactive).

On to `C/C(=C\C(=O)c1ccc(Cl)cc1)c1ccc(Cl)cc1`, for which the growth is 5.65% (active).

For `COc1ccc2[nH]c(=O)c(/C=C/C(=O)c3ccc(Nc4nccc(-c5ccc6ccccc6c5)n4)cc3)cc2c1`, the growth was 103% (inactive).

For the compound `Cc1ccc(-c2csc(NC(=O)CCCCl)n2)cc1`, the growth is 93.3% (inactive).

`CCN(CC)CC#CCOC(=O)[C@]1(C)CCC[C@@]2(C)[C@H]1CC(C=O)=C1C=C(C(C)C)CC[C@@H]12`: the growth was 41.5% (inactive).

As for `CC(C)C1=C(O)C2=C(C(=O)C1=O)[C@@]1(C)CCCC(C)(C)[C@@H]1CC2`, the growth was 73.1% (inactive).

Turning to `COc1cc(C2NC(c3ccc(Cl)cc3)C(C)C(=NC(=O)c3cnccn3)C2C)cc(OC)c1OC` (centres undefined), the growth was 91.6% (inactive).

Take `N=C(N)Sc1cccc[n+]1[O-]`: the growth is 62.4% (inactive).

As to `O=C(NCCCCO)c1cncnc1Nc1ccc2c(ccn2Cc2cccc(F)c2)c1`, the growth is 67% (inactive).

For the compound `COc1ccc(Nc2ncc(C#N)c(NCCCNC(=O)C3CCC3)n2)cc1`, the growth is 43% (inactive).

Consider `N#Cc1c(-c2cccs2)cc(-c2cnccn2)nc1SCC(=O)c1ccc(F)cc1`, for which the growth was 101% (inactive).

With `COc1cc(-c2cccc([N+](=O)[O-])c2)c(-c2nc(-c3ccccc3)c(-c3ccccc3)n2C2CC2)cc1OC`, the growth is 49.4% (inactive).

On to `Cc1cc(=O)oc2cc(Oc3nc(Br)cn4c(Br)cnc34)ccc12`, for which the growth was 41.4% (inactive).

Take `CCOC(=O)CO`: the growth is 99% (inactive).

As to `Cc1ccc(C2CC(c3ccc(Nc4ccnc5cc(Cl)ccc45)cc3)=NN2C=O)cc1` (centres undefined), the growth was 33% (inactive).

Take `Cc1ccc(NC(=O)c2cc(NCc3cc(O)ccc3O)ccc2O)cc1`: the growth is 86.6% (inactive).

As for `CCN(CC)S(=O)(=O)c1ccc(O)c(NC(=O)c2[nH]c(C)c(C(C)=O)c2CCc2ccc(Cl)cc2)c1`, the growth is 19.8% (inactive).

For the compound `O=C1CSC(c2ccc(O)cc2)N1c1nnc(Cn2cnnc2)o1` (centres undefined), the growth is 48% (inactive).

For the compound `C=C(CNCCc1ccc(O)cc1)[C@@H]1CC[C@]2(CO)CC[C@]3(C)[C@H](CC[C@@H]4[C@@]5(C)CCC(=O)C(C)(C)[C@@H]5CC[C@]43C)[C@@H]12`, the growth was 8.97% (active).

Consider `Cc1ccc(-n2nc3n(/c2=N\C(=O)NS(=O)(=O)c2ccc(C)cc2)CCN3C2=NCCN2)cc1`, for which the growth was 114% (inactive).

Regarding `CC#Cc1nc2ccccc2c(=O)[nH]1`, the growth was 14.8% (inactive).

Consider `CC(=O)Cc1ccccn1`, for which the growth was 120% (inactive).

`COc1cc(C(=O)/C=C/c2cccc(Nc3ccnc4cc(Cl)ccc34)c2)cc(OC)c1OC`: the growth is -49.5% (active).

Regarding `CCOCCc1c(O)nc(SC)[nH]c1=O`, the growth is 82.5% (inactive).

For `C/C(=C(/c1ccc(Cl)cc1)c1ccc(OCCN2CCCCC2)cc1)c1ccccc1`, the growth is 90.6% (inactive).

As for `COC(=O)c1c2c(c(C)[n+]([O-])c1C)C(=O)C(NCc1ccc(Br)cc1)=CC2=O`, the growth is -16.6% (active).

In the case of `Clc1ccc(NC(Nc2ccc(Cl)cc2)C(Cl)(Cl)Cl)cc1`, the growth is 98.4% (inactive) and 108% (inactive).

Take `CC1(C(=O)O)NC(C(=O)O)Cc2c1[nH]c1ccccc21` (centres undefined): the growth is 113% (inactive).

As to `COc1cc(OC)c(/C=C/C(=O)c2c(OC)cccc2OC)c(OC)c1`, the growth is -15.6% (active).

On to `CCOC(=O)c1cc2c(n1Cc1cc(OC)c(OC)c(OC)c1)-c1nc(N)sc1CCC2`, for which the growth is 35.8% (inactive).

As to `CCC1=C(c2ccc(OC)cc2)C(C)(C)Oc2c1ccc(O)c2CN1CCCC1`, the growth was -45.1% (active).

`COc1ccc(-c2nc(SCCC(C)C)nc(N/N=C\c3ccc(O)cc3)c2C#N)cc1`: the growth is 88.8% (inactive).

Regarding `O=C1/C(=C/c2ccc(Cl)cc2)CCC/C1=C\c1ccc(Cl)cc1`, the growth is 67.9% (inactive).

Regarding `O=C(OC[C@H]1O[C@H](OC(=O)c2cc(O)c(O)c(OC(=O)c3cc(O)c(O)c(O)c3)c2)[C@H](OC(=O)c2cc(O)c(O)c(OC(=O)c3cc(O)c(O)c(O)c3)c2)[C@@H](OC(=O)c2cc(O)c(O)c(OC(=O)c3cc(O)c(O)c(O)c3)c2)[C@@H]1OC(=O)c1cc(O)c(O)c(OC(=O)c2cc(O)c(O)c(O)c2)c1)c1cc(O)c(O)c(OC(=O)c2cc(O)c(O)c(O)c2)c1`, the growth was 54.1% (inactive).

`O=C(Nc1cccc(C2=NCCN2)c1)c1cccc(C(=O)Nc2cccc(C3=NCCN3)c2)c1`: the growth was 90.8% (inactive).

As for `CCCCCCCCCCCC1=NC(C)(C)CN1C(C)C`, the growth is -1.36% (active).

For `O=C(CC(NC(=O)OCc1ccccc1)C(=O)OCc1ccccc1)OCc1ccccc1` (centres undefined), the growth was 112% (inactive).

Consider `COc1ccc2nc(N=Nc3c(O)ccc4ccccc34)sc2c1`, for which the growth was 25.3% (inactive).

For `Clc1ncnc2nc[nH]c12`, the growth was 108% (inactive).

Turning to `Nc1c(C(=O)Nc2cccc(Br)c2)sc2nc3c(cc12)C(=O)CCC3`, the growth was 32.1% (inactive).

With `COc1cc(OC)c(C(=O)/C=C/c2ccc(C(F)(F)F)cc2)c(OC)c1`, the growth is 46.3% (inactive).

In the case of `COc1ccc2nc3cc(Cl)ccc3c(N3CCN(c4nccc(NCc5ccccc5)n4)CC3)c2c1`, the growth was 15% (inactive).

With `COc1cc2cc(Oc3ccc(NC(=O)c4cccc(C(F)(F)F)c4)cc3)c(C)nc2cc1OCCN1CCCCC1`, the growth was 37.6% (inactive).

Regarding `Cc1cc(N2CCN(CC(=O)Nc3ccc4c(ccn4Cc4ccccc4)c3)CC2)nc(N2CCCCCC2)n1`, the growth is 13.1% (inactive).

As for `O=C(COc1ccc(/C=C2\C(=O)Nc3ccc(F)cc32)cc1)Nc1ccccc1`, the growth was 98.5% (inactive).

On to `CCNC(=O)Oc1ccc(/C(=C(/C)c2ccc(Cl)cc2)c2ccc(OCCN3CCCC3)cc2)cc1`, for which the growth was 84.1% (inactive).

With `CCCCC[C@H]1C/C=C2/C(=O)C=C[C@@H]2C/C=C\CCCC(=O)O[C@@H](CCCCC)C/C=C2/C(=O)C=C[C@@H]2C/C=C\CCCC(=O)O1`, the growth is -27.8% (active).

With `COc1cc(/C=C/C(=O)c2ccc(NC(=O)CSc3nnc(-c4ccc(-c5nc6ccc(Cl)cc6[nH]5)cc4)o3)cc2)cc(OC)c1OC`, the growth is 103% (inactive).

With `O=[N+]([O-])c1cccc2ccc(N/N=C/c3ccccc3O)nc12`, the growth was 4.06% (active) and 89.3% (inactive).

For the compound `CCOC(=O)/C(=C/c1c(-c2ccccc2)[nH]c2ccccc12)C(=O)c1ccc(Cl)cc1`, the growth is 19.8% (inactive).

`COc1ccc(OC)c(/C=C2\Oc3cc(O)ccc3C2=O)c1`: the growth was 102% (inactive).

For the compound `COc1cccc(/C=C/C(=O)/C=C(/C=C/c2cccc(OC)c2OC)OB(F)F)c1OC`, the growth was 52.7% (inactive).

As for `CCc1ccc2c(c1)N(CCO)C1=C(C(=O)OC1)C2c1cccc(Br)c1` (centres undefined), the growth is 25.8% (inactive).

As for `CCOC(=O)c1sc(NC(=O)COc2ccc(/C=C3\Cc4ccc(Cl)cc4C3=O)cc2)nc1C`, the growth is 115% (inactive).

For `Cc1nn(-c2ccccc2)c(-n2ccnc2)c1/C=N/Nc1nc(-c2ccc(Cl)c(Cl)c2)cs1`, the growth is -8.71% (active).

`O=c1c2cc(C(F)(F)F)ccc2sc2c(NCCCNCCO)nc3ccccc3c12`: the growth is -74.3% (active).

Turning to `CC(=O)c1cc(-c2ccccc2N)n(-c2ccc3c(c2)OCO3)c1C`, the growth is 30.5% (inactive).

For the compound `COc1cccc(CNc2ccc3ncnc(Nc4ccc(F)c(Cl)c4)c3c2)c1`, the growth was -19.6% (active).

For the compound `CN1CCN(c2ccc3nc(-c4ccc5nc(-c6ccc(OCCC(C)(C)C)cc6)[nH]c5c4)[nH]c3c2)CC1`, the growth was -17.9% (active).

Consider `OCCNc1nc(Nc2ccc(Cl)c(Cl)c2)nc2ccccc12`, for which the growth was -10.6% (active).

As for `Nc1ncc(-c2ccc3ncnc(N4CCc5cc(F)c(Cl)cc54)c3c2)cc1C(F)(F)F`, the growth is -26.1% (active).

On to `CCCCCCCCN(CCCCCCCC)CC(O)c1cc(-c2ccccc2)nc2ccc(OC)cc12` (centres undefined), for which the growth was 104% (inactive).

`CC1(C)C2=C(C(=O)N1Cc1ccccc1)C(c1ccco1)N(C(=O)C1CCC1)CCN2` (centres undefined): the growth was 112% (inactive).

As for `CN1CCN(CCCOc2ccc3nc(Nc4cc(Cl)cc(Cl)c4)ccc3c2)CC1`, the growth was -74.4% (active).
